Source: PubChem
Rows were chosen to be rich in hits. Some 3.8% of all compounds tested hit in one or more screens of this group.
KLK7 zymogen act = proKLK7 zymogen activators, primary screen, biochemical, fluorescence intensity. Kallikrein-7 (Homo sapiens), P49862. purified proKLK7, EDANS-DABCYL substrate fluorescence; 100% is mature enzyme control, 0% vehicle. 370,000 tested, 0.9% active. activation, % at 7 µM;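 active = activation above the mean of all tested compounds plus 3 SD, computed per campaign excluding outliers beyond control limits, cut at about 13% in these data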
ADAM17 inh = ADAM17 inhibitors, primary screen, biochemical, QFRET. Disintegrin and metalloproteinase domain-containing protein 17 (Homo sapiens), P78536. recombinant ADAM17, EDANS/DABCYL FRET peptide cleavage. inhibition, % at 6.95 µM. 370,000 tested, 0.83% active. AID 720648, 2013;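 active = inhibition above the mean of compounds lying between control limits plus 3 SD, set per campaign, cut at about 8.5% in these data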;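 note: 0% = DMSO-only wells as the low control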
rRNA inh HTS = reduced GFP signal of wild-type E. coli, primary screen, bacterial rRNA inhibitor project, GFP/RFP fluorescence, OD600, single point; E. coli WT GFP vs humanized-ribosome RFP mutants, 24 h; stronger effect = lower value; DMSO median 0, no signal -100; GFP signal change (wild-type ribosome), % (test concentration not listed); 350,000 tested, 1.6% active; AID 720706, 2013;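 active = significant combined selectivity score with lowered wild-type GFP, culture density cut under 30%, mutant RFP and density less affected; inactive = any of these conditions unmet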
ADAM10 inh = human ADAM10 inhibitors, primary screen, biochemical, QFRET, HTS; Disintegrin and metalloproteinase domain-containing protein 10 (Homo sapiens), O14672; recombinant ADAM10, EDANS/DABCYL FRET peptide cleavage, 3 h; inhibition, % at 7 µM; 370,000 tested, 0.62% active;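 active = inhibition above a per-campaign cutoff equal to the mean of compounds falling between control-based bounds plus 3 SD, cut at about 20% in these data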;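 note: 0% = DMSO wells while the 100% control is not disclosed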
Target sequence (O14672 214-748 limits assumed): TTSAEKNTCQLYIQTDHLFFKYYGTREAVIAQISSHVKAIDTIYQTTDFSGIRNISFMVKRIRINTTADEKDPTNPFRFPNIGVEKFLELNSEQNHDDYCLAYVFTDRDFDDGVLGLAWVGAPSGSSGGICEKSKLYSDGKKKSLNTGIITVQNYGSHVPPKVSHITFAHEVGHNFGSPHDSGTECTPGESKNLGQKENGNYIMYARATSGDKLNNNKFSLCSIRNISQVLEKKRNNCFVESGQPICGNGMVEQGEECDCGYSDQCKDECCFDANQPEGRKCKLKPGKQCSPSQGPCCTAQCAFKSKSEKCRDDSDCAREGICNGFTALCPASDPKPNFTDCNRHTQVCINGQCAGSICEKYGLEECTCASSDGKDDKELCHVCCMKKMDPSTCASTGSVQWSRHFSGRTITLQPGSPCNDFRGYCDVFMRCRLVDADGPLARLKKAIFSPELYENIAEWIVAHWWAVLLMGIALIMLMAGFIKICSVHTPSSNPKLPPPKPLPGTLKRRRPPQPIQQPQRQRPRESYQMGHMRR
FGF22 binding-1 = binders of human FGF22 protein, primary screen, FGF22 synaptogenesis inhibitor project, biophysical, thermal shift, single point; Fibroblast growth factor 22 (Homo sapiens), Q9HCT0; activity (Tm shift, normalised), % at 9.99 µM; AID 651658, 2012; recombinant FGF22 thermal shift, SYPRO orange fluorescence; percent of sucrose octasulfate shift, DMSO zero; 340,000 tested, 1.5% active;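 active = mean Tm shift, scaled 0 neutral to 100 positive control, at about 1.3% or above, every replicate too, limit read from the data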
Target sequence (Q9HCT0 whole entry, looked up): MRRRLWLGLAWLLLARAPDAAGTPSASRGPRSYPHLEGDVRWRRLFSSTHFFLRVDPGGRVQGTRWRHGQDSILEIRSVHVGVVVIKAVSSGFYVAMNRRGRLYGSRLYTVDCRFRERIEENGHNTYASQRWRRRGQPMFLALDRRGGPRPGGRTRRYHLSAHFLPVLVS
FGF22 binding-2 = binders of human FGF22 protein, dose response, FGF22 synaptogenesis inhibitor project, biophysical, thermal shift, cherry-pick retest; shares compounds with FGF22 binding-1; 1,000 tested, 2% active; AID 720646, 2013; thermal shift activity, °C (ΔTm) at 38 µM; recombinant FGF22 thermal shift, SYPRO orange fluorescence;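 active = fitted rise in melting shift crosses a set limit at or below the top valid dose tested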
SYPRO no-protein = compound-only thermal shift signal without protein, dose response, artefact control for FGF22 binder project, biochemical, cherry-picked samples, RT-PCR instrument. shares compounds with FGF22 binding-1. compound-only SYPRO orange thermal shift counter-screen, no protein. AC50, µM (titrated, usually from 38 µM). 1,000 tested, 2% active;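 active = rising signal whose fitted curve reaches the 0.54 level within the top valid dose, showing a melting point, actives reach about 13 µM in these data; inactive = the rest, including activity in the opposite direction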; note: value is where the raw curve crosses a fixed level and not half-maximal
* marks the source's active call; other numbers are inactive results; i = inactive; · = no result given; [ ] = another dose, or the depositor's remark.

SMILES	KLK7 zymogen act	ADAM17 inh	rRNA inh HTS	ADAM10 inh	FGF22 binding-1	FGF22 binding-2	SYPRO no-protein
C[C@H](CO)N1C[C@H](C)[C@@H](CN(C)C(=O)NC2CCCCC2)Oc2ccc(NC(=O)CCC(F)(F)F)cc2CC1=O	·	·	1.9	·	·	·	·
CN1C(=O)c2cc(NC(=O)c3cccc(F)c3)ccc2OC[C@H]2O[C@@H](CC(=O)N3CCc4ccccc4C3)CC[C@H]21	·	·	-13.8	·	1.3*	0.114[42 µM]	i
CN1c2ccc(-c3ccc(F)cc3)cc2[C@@H]2[C@@H](CCN2C(=O)c2ccncc2)[C@@H]1CO	·	·	-14.2	·	-0.6	·	·
CSCCC(NS(=O)(=O)c1ccc(Cl)c(Cl)c1)C(=O)O (stereo unspecified)	0.0	4.1	13.9	17.8	1.4*	-0.094	i
CN(C)CC(=O)Nc1ccc2c(c1)[C@H]1C[C@@H](CC(=O)NCC3CC3)O[C@H](CO)[C@H]1O2	·	·	4.1	·	1.3*	-0.018	i
Cc1cc(C(=O)Nc2cccc3c2O[C@@H](CN(C)C(=O)Nc2ccccc2)[C@@H](C)CN([C@H](C)CO)C3=O)n(C)n1	·	·	-5.3	·	-0.3	·	·
COc1ccccc1NS(=O)(=O)c1cccc(NC(=O)c2cc3ccccc3oc2=O)c1	0.1	0.9	6.9	-1.1	1.8*	-0.009	i
C[C@H](CO)N1C[C@H](C)[C@@H](CN(C)S(=O)(=O)c2cn(C)cn2)Oc2ncc(/C=C/c3ccccc3)cc2C1=O	·	·	-4.4	·	-0.1	·	·
O=C(Nc1ccc(F)c(Cl)c1)C1CCCN(C2=NS(=O)(=O)c3ccccc32)C1 (stereo unspecified)	-0.2	1.2	-15.3	2.6	30.8*	0.254	i
C[C@H](CO)N1C[C@H](C)[C@H](CN(C)C(=O)Nc2ccc3c(c2)OCO3)Oc2cc(C3=CCCCC3)ccc2S1(=O)=O	·	·	-2.2	·	1.6*	-0.031	11.2µM*
CCc1ccc(N2CC(C(=O)OCC(=O)NC3CC3)CC2=O)cc1 (stereo unspecified)	0.1	0.9	6.4	-0.6	·	·	·
O=C(C[C@@H]1CC[C@H]2[C@@H](COC[C@H](O)CN2C(=O)c2ccc(F)cc2)O1)N1CCCCC1	·	·	-0.6	·	0.0	·	·
CNC(=S)N/N=C(\C)c1ccc(-n2ccnc2)cc1	-0.3	0.9	·	2.1	·	·	·
O=C(CNS(=O)(=O)c1ccccc1)OCC(=O)c1c[nH]c2ccccc12	-0.5	-1.4	-6.4	-2.9	2.1*	0.102	i
Cc1ccc2c(c1)c(CC(=O)Nc1ccc(C)c(F)c1)c(C(=O)O)n2C	-0.7	-0.2	-24.4*	0.2	1.6*	0.162	i
CC(C)NC(=O)N(C)C[C@@H]1Oc2cc(C#Cc3ccccn3)ccc2S(=O)(=O)N([C@@H](C)CO)C[C@@H]1C	·	·	-2.2	·	-0.5	·	·
O=C(Cc1ccc(Cl)cc1Cl)Nc1ccncc1Cl	0.5	1.7	-7.7	-2.2	0.2	·	·
Cc1ccc(C(=O)NC2CCCCN(Cc3ccccc3C)C2=O)cc1 (stereo unspecified)	-0.4	1.0	·	-2.6	·	·	·
C[C@H](CO)N1C[C@H](C)[C@@H](CN(C)C(=O)C2CC2)Oc2ncc(C#CC3(O)CCCC3)cc2C1=O	·	·	0.8	·	·	·	·
S=c1[nH]c2cc3ccccc3cc2[nH]1	3.1	-4.1	0.0	-3.8	2.1*	0.069	i
CC(C)C[C@@]12C(=O)N(c3cccc(Br)c3)C(=O)N1[C@H](c1ccc(F)cc1)[C@@H]1C(=O)N(C3CCCCC3)C(=O)[C@@H]12	0.0	2.4	0.1	16.5	0.0	·	·
O=C(O)CCSc1nc2ccc(Br)cc2[nH]1	0.1	-3.5	·	1.1	·	·	·
COc1ccc(C#Cc2ccc3c(c2)O[C@@H](CN(C)C(=O)Nc2cccc(OC)c2)[C@@H](C)CN([C@@H](C)CO)S3(=O)=O)cc1	·	·	-0.6	·	-0.2	·	·
OC[C@@H]1[C@H](c2ccc(-c3cccnc3)cc2)[C@@H]2CN(Cc3ccccn3)CCCCN12	·	·	-1.1	·	1.4*	0.018	i
O=C(NCC1CCCCC1)c1cccnc1Cl	0.5	-1.5	5.2	-1.8	1.5*	0.226	i
SMILES	KLK7 zymogen act	ADAM17 inh	rRNA inh HTS	ADAM10 inh	FGF22 binding-1	FGF22 binding-2	SYPRO no-protein
COc1cc(C(=O)NC(=S)Nc2ccccc2[N+](=O)[O-])cc(OC)c1OC	0.5	2.5	7.4	5.4	1.8*	0.128	i
C[C@H](CO)N1C[C@H](C)[C@H](CN(C)S(C)(=O)=O)OCCCC[C@H](C)Oc2ccc(NC(=O)Cc3ccccc3)cc2C1=O	·	·	0.0	·	·	·	·
COCC(=O)Nc1ccc2c(c1)[C@@H]1C[C@@H](CC(=O)NCc3ccccn3)O[C@@H](CO)[C@@H]1O2	·	·	3.4	·	1.3*	0.018[42 µM]	i
COc1ccc(C(=O)Nc2cccc(-c3nnc(-c4ccco4)o3)c2)cc1	-0.1	-0.1	·	-1.5	·	·	·
Cc1ccc(S(=O)(=O)Nc2ccc(N(C)C)cc2)cc1	0.7	2.8	-13.4	-16.7	0.2	·	·
O=[N+]([O-])c1ccc(/C=N/Nc2ccc3ccccc3c2)o1	0.3	3.0	1.6	5.5	2.1*	-0.088	i
O=C(COc1c(Cl)cc(Cl)cc1Cl)N/N=C/c1ccc[nH]1	·	0.5	·	0.4	·	·	·
O=C(O)C[C@H]1C[C@@H]2c3cc(NS(=O)(=O)c4ccccc4)ccc3O[C@@H]2[C@H](CO)O1	·	·	4.6	·	-0.2	·	·
COc1ccccc1NC(=O)c1ccc(NC(=O)c2ccc(=O)[nH]c2)cc1	0.0	-4.3	-0.9	-10.2	1.9*	0.365	i
COc1cc(C(=O)NC(=S)Nc2ccc([N+](=O)[O-])cc2C)cc(OC)c1OC	-0.1	5.6	19.9	-1.5	0.7	·	·
CN1CCN(C(=O)C[C@@H]2C[C@@H]3c4cc(NC(=O)Nc5ccc(C(F)(F)F)cc5)ccc4O[C@@H]3[C@@H](CO)O2)CC1	·	·	-13.5	·	-0.1	·	·
